High-throughput results as filed in PubChem.
FLuc modulator: qHTS profiling assay for firefly luciferase inhibitor/activator using purifed enzyme and Km concentrations of substrates (counterscreen for miR-21 project); Luciferin 4-monooxygenase (Photinus pyralis), P08659; purified FLuc, Km substrates, luminescence inhibition; Potency, µM (highest dose often 57.5 µM), actives largely listed as inhibitors; 6.9% of 360,000 active; AID 588342, 2011; note: nearly all actives have a fitted effect of over 55% in size
Target sequence (P08659 whole entry, looked up): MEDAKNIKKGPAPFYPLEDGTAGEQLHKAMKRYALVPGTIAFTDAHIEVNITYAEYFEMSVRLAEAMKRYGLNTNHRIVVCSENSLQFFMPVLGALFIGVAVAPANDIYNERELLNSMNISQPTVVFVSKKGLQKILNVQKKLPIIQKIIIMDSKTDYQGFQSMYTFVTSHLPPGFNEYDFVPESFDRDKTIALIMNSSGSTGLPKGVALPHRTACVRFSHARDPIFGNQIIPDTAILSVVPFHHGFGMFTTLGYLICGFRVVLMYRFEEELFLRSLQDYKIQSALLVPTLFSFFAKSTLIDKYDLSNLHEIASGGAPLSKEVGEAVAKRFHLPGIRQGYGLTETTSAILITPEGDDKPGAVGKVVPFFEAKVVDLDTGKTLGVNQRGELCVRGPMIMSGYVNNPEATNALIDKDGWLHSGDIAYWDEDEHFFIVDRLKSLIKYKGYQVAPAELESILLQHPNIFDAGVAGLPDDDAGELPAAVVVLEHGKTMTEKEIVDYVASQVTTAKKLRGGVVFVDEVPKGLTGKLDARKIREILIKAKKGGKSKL
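Purified P. pyralis luciferase (10nM final) with 10uM D-luciferin and 10uM ATP (Km levels) in 50mM Tris acetate pH 7.5, 10mM Mg acetate, 0.01% Tween-20, 0.05% BSA; qHTS 6-point titration, ~60 µM downward; luminescence read.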
ELG1 repair inh: qHTS screen for small molecules that inhibit ELG1-dependent DNA repair in human embryonic kidney (HEK293T) cells expressing luciferase-tagged ELG1 | HEK293T ELG1-luciferase reporter, luminescence, 16 h; DNA damage induced by 5-fluorouridine | Potency, µM (top dose mostly 46.1 µM), hits mostly inhibitors | 2.3% of 330,000 active; note: nearly all actives have a fitted effect of over 55% in size
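Luminescence from the luciferase reporter, measured 30 min after ONE-Glo reagent at room temperature, was the read-out. Beforehand, 2,000 cells per well were exposed for 16 hr at 37 °C to 5-fluorouridine together with compound or vehicle.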
NPC1 prom act: qHTS Assay for NPC1 Promoter Activators; Huh7 NPC1 promoter luciferase reporter, 24 h; Potency, µM (series often up to 9.22 µM), most hits filed as activators; 2.4% of 320,000 active; note: nearly all actives have a fitted effect of over 60% in size
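Luminescence from an NPC1 promoter-driven luciferase reporter in stably transfected Huh7 cells was measured after 24 h compound treatment at 37 °C, followed by 10 min ambient incubation with luciferase detection reagent.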
SMN2 splice up: qHTS Assay for Enhancers of SMN2 Splice Variant Expression; 2.8% of 210,000 active; Potency, µM (series often up to 46.1 µM), usual class: activators; AID 1458, 2008; HEK293 SMN2-luciferase splicing reporter, luminescence, 30-36 h; note: nearly all actives have a fitted effect of over 55% in size
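HEK293 cells carry an SMN2 minigene-luciferase reporter in which exon 7 inclusion puts luciferase in frame. Cells were seeded at 2000 cells/well, attached for 10-12 hours, then exposed to compounds for 30-36 hours at 37C before ONE-Glo luminescence.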
Rab9 promoter act: qHTS Assay for Rab9 Promoter Activators; 2.8% of 320,000 active; Potency, µM (highest dose often 9.22 µM), hits mostly activators; AID 485297, 2010; Huh7 Rab9 promoter-luciferase reporter, luminescence, 24 h; note: nearly all actives have a fitted effect of over 60% in size
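Quantitative HTS format; Huh7 Rab9-luciferase reporter cells (1500/well) receive compound 2 h post-plating, incubate 24 h at 37 °C, then get luciferase reagent for 10 min before luminescence reading.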
ELG1 genotoxic: qHTS screen for small molecules that induce genotoxicity in human embryonic kidney (HEK293T) cells expressing luciferase-tagged ELG1 | 1.3% of 330,000 active | HEK293T ELG1-luciferase reporter, luminescence, 16 h | Potency, µM (highest dose often 46 µM), usual class: activators; note: nearly all actives have a fitted effect of over 60% in size
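After overnight (16 hr) compound treatment at 37 °C, ELG1-luciferase HEK293T cells were lysed with ONE-Glo; luminescence quantified 30 min later at room temperature.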
A number is an active result; . = inactive; ? = inconclusive; / = not tested or not shown; ! = a repeat was not active. A selection: hits, their analogues and other compounds. The true share with any hit is near 9.2%. Calls come from the whole dose curve; as a rule, active = well fitted curve in the direction sought with a large enough effect; inconclusive = small, poorly fitted or top-dose-only effect, or another doubt; inactive = no such curve, though single readings can be large; an effect the other way counts as inactive or inconclusive.

SMILES	FLuc modulator	ELG1 repair inh	NPC1 prom act	SMN2 splice up	Rab9 promoter act	ELG1 genotoxic
CCn1c(C)nc2cc(C(=O)NNC(=S)Nc3ccccc3Cl)ccc21	17µM	?	?	?	?	?
CCc1cnc2c(c1SCC(=O)Nc1ccc(C)cc1C)c(=O)n(C)c(=O)n2C	.	/	/	/	/	/
Cc1cccc(NC(=O)CCc2c(C)nn(-c3ccc(N4CCOCC4)nn3)c2C)c1	15µM	?	.	/	.	.
CCN1C(=O)/C(=C/N2CCc3ccccc3C2)SC1=S	24µM	?	?	/	?	.
O=c1[nH]c2cc(Cl)c(Cl)cc2[nH]c1=O	/	/	.	11µM!	.	/
O=c1oc(-c2cccc([N+](=O)[O-])c2)nc2ccccc12	?	.	.	/	.	.
Cc1ccc(O)c(NC(=O)CCC2CCCCC2)c1	7.6µM	?	?	.	.	?
Cc1ccc(Nc2nnc(-c3ccc(N4CCOCC4)c([N+](=O)[O-])c3)c3ccccc23)cc1	.	?	.	.	.	.
O=C(COC(=O)CNC(=O)c1ccc(Cl)cc1Cl)NCC1CCCO1 (stereo not drawn)	.	.	.	/	.	.
Cc1cc(NC(=O)c2ccco2)sc1C	5.4µM	?	2µM	/	2µM	?
CC(=O)c1cccc(NC(=O)Nc2cccnc2)c1	?	3.7µM	.	.	.	.
Cc1nonc1C1CCCN1Cc1cn[nH]c1-c1ccc(-c2ccccc2)cc1 (stereo not drawn)	.	.	.	/	.	.
O=C(CCCCl)Nc1nc(-c2ccc3c(c2)OCCO3)cs1	11µM	?	3.5µM	/	3.2µM	5.8µM
COc1ccc(/C=N/NC(=O)c2ccc[nH]2)cc1	5.4µM	?	2.5µM	/	1.6µM	8.2µM
NC(=S)NN=Cc1ccc(-c2ccc(S(=O)(=O)Nc3ncccn3)cc2)o1	/	.	/	/	/	.
O=C1C2C3C=CC(CC3)C2C(=O)N1c1ccc(Cl)cc1Cl (stereo not drawn)	15µM	.	.	/	.	.
Cc1ccc2nc(-c3ccccc3)oc(=O)c2c1	3.8µM	.	.	/	.	.
Cc1ccc(NC2=Nc3ccccc3CS2)cc1	0.48µM	?	0.32µM	/	0.32µM	?
C/C(=N\NC1=NCCN1)c1ccc(Cl)cc1	.	.	.	/	.	.
COc1cc(-c2cc(C(=O)Nc3cc(S(=O)(=O)N4CCOCC4)ccc3O)c3ccccc3n2)cc(OC)c1OC	/	14.6µM	/	/	/	.
CNC(=S)N1CCN(C(=O)C2CCCO2)CC1 (stereo not drawn)	.	.	.	.	.	.
Cc1ccc(CN2CCN(CCC(C)C)C(CCO)C2)s1 (stereo not drawn)	.	.	.	/	.	.
CC(Oc1ccc(Cl)cc1Cl)C(=O)OCn1nnc2ccccc2c1=O (stereo not drawn)	.	.	.	.	.	.
C=CCCCCCCCCc1nc(SCC(C)=O)n[nH]1	.	23µM	.	/	.	.
O=C(O)c1ccc(S(=O)(=O)NCC2CCCCC2)cc1	.	.	.	/	.	.
SMILES	FLuc modulator	ELG1 repair inh	NPC1 prom act	SMN2 splice up	Rab9 promoter act	ELG1 genotoxic
Cc1cccc(NC(=O)CCCn2nc(C)c3c(C)n(-c4ccccc4)nc3c2=O)c1C	.	/	/	/	/	/
COc1ccc(C(=O)N[C@H](C(=O)Nc2nc3ccccc3[nH]2)C(C)C)cc1	6.75µM	?	.	10µM	.	11.6µM
O=C(NC12CC3CC(CC(C3)C1)C2)c1cccc([N+](=O)[O-])c1	.	.	.	/	.	.
Cn1c2c(c(=O)[nH]c1=O)C(c1ccc(O)cc1)C1=C(N2)c2ccccc2C1=O (stereo not drawn)	16.9µM	?	.	.	.	.
COc1ccc(OC(=O)c2ccc(Cl)cc2)c(C(C)=O)c1	?	?	.	/	.	.
CCOc1ccc(NS(=O)(=O)c2ccc3[nH]cc(C(=O)N(CC)CC)c(=O)c3c2)cc1	2.7µM	?	0.45µM	3.5µM	0.4µM	?
CCOC(=O)c1c(C)oc2ncnc(Nc3cccc(C(F)(F)F)c3)c12	.	/	/	.	/	/
